# Compound activity (PubChem)
# Most compounds without a hit are left out; they make up all but 19% or so of the library.
# ELG1 repair inh = qHTS screen for small molecules that inhibit ELG1-dependent DNA repair in human embryonic kidney (HEK293T) cells expressing luciferase-tagged ELG1; actives 2.3% (n = 330,000); Potency, µM (titrated, usually from 46.1 µM), for inactives: at the top dose activity change, negative = inhibition, actives largely listed as inhibitors; HEK293T ELG1-luciferase reporter, luminescence, 16 h; DNA damage induced by 5-fluorouridine; note: potency is the fitted concentration of half-maximal effect; nearly all actives have a fitted effect of over 55% in size
#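 Reporter activity after DNA damage by 5-fluorouridine is monitored. Compound-treated cells incubate 16 hr at 37 °C, then ONE-Glo is added for 30 min before luminescence reading.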
# TDP1 cell noCPT = qHTS for Inhibitors of human tyrosyl-DNA phosphodiesterase 1 (TDP1): qHTS in cells in absence of CPT. DT40 Tdp1-/- hTDP1 cells, no CPT, ATP luminescence, 48 h. Potency, µM (titrated, usually from 46.2 µM), inactives show top-dose activity change, negative = growth inhibition, usual class: inhibitors. actives 15% (n = 420,000); note: potency is the fitted concentration of half-maximal effect; nearly all actives have a fitted effect of over 55% in size
#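 Compound effects on proliferation are scored in DT40 Tdp1-/-;hTDP1 cells in the absence of CPT. ATP levels (CellTiter-Glo luminescence) are recorded after a ≥48 hr, 37 °C incubation.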
# DT40 TDP1 CPT = qHTS for Inhibitors of human tyrosyl-DNA phosphodiesterase 1 (TDP1): qHTS in cells in presence of CPT; chicken DT40 Tdp1-/-;hTDP1 cells + 20 nM CPT, ATP luminescence, 48 h; Potency, µM (top dose mostly 46.2 µM), without a hit: top-dose activity change, negative = growth inhibition, hits mostly inhibitors; actives 12% (n = 420,000); AID 686979, 2013; note: potency is the fitted concentration of half-maximal effect; nearly all actives have a fitted effect of over 55% in size
#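 Chicken DT40 Tdp1-/- cells stably complemented with human TDP1 were seeded at 400 cells/well in medium containing 20 nM camptothecin, exposed to pin-transferred compounds, and grown at 37 °C for at least 48 hr. Viability was read as ATP luminescence.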
# IL-1B inflam inh = qHTS for Inhibitors of Inflammasome Signaling: IL-1-beta AlphaLISA Primary Screen. THP-1 LPS/ATP IL-1B secretion, AlphaLISA, 16 h; stronger effect = lower value. actives 4.7% (n = 360,000). activity change, % at 57.5 µM. AID 743279, 2014; in the data active = activity change below about -50%; inconclusive = mostly about -30% to -49%
#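 Secreted IL-1B measured by AlphaLISA bead assay after 16 h compound exposure of THP-1 cells; compounds (final up to 57.5 uM) added 1 h before LPS (250 ng/mL) and ATP (1.25 mM) stimulation; lower signal means less secretion.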
# TDP1 block = qHTS Assay for Inhibitors of Tyrosyl-DNA Phosphodiesterase (TDP1); AID 485290, 2010; actives 0.28% (n = 350,000); recombinant TDP1, AlphaScreen DNA substrate cleavage; Potency, µM (top dose mostly 130 µM), for the others: at the highest dose activity change, negative = inhibition, hits mostly inhibitors; Tyrosyl-DNA phosphodiesterase 1 (Homo sapiens), Q9NUW8; note: potency is the fitted concentration of half-maximal effect; nearly all actives have a fitted effect of over 40% in size
# Target sequence (Q9NUW8 whole entry, looked up): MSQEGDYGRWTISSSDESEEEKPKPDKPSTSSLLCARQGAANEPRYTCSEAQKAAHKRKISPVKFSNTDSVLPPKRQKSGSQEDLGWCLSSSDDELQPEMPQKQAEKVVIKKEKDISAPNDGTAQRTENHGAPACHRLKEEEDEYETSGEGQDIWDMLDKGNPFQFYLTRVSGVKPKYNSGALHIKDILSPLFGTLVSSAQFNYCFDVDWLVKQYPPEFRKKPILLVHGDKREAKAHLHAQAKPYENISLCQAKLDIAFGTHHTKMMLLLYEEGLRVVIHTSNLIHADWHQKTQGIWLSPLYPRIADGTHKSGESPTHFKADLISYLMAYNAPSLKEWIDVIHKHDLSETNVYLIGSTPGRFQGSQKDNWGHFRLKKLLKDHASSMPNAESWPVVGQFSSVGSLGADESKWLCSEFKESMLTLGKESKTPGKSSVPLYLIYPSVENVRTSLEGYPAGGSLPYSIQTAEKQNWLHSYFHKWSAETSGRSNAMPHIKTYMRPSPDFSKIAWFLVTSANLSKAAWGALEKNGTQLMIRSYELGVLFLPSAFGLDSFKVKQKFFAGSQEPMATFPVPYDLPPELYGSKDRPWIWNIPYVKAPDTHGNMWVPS
#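 Here, a 5' biotin and 3' phosphotyrosine-FITC DNA oligonucleotide reports Tdp1 activity: intact substrate bridges AlphaScreen beads, while cleavage leaves a 3' phosphate and drops signal. All incubations at room temperature.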
# Giardia killer = Small Molecules that selectively kill Giardia lamblia: qHTS; Giardia lamblia trophozoite viability; activity change, % at 7.66 µM, hits read low; actives 0.15% (n = 340,000); AID 540267, 2011; in the data active = activity change below about -80%; inconclusive = between about -30% and that limit;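 note: parasites exposed to compound for two days anaerobically before the ATP read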
#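 Trophozoite viability was measured as ATP-dependent luminescence, read 15-30 min after reagent addition. Before that, parasites at 100 cells/well were exposed to compounds for 48 h, anaerobically, at 37 deg C.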
# * hit, by the source's call; u = inconclusive; x = not tested or not shown; ! = a repeat was not active; [ ] = remark or other dose. Unless noted, calls come from the whole dose curve; as a rule, active = well fitted curve in the direction sought with a large enough effect; inconclusive = small, poorly fitted or top-dose-only effect, or another doubt; inactive = no such curve, though single readings can be large; an effect the other way counts as inactive or inconclusive. % is set by controls: 0 for no effect and ±100 for the full control effect.
SMILES,ELG1 repair inh,TDP1 cell noCPT,DT40 TDP1 CPT,IL-1B inflam inh,TDP1 block,Giardia killer
N#C/C(=C(/O)COC(=O)CSc1ccc(Cl)cc1)c1nc2ccccc2[nH]1,u,5.17µM*,18.4µM*,-102.0*,8.1%,23.9
COc1ccc(NC(=O)OCCN2CCN(Cc3ccccc3)CCC2=O)cc1,26.6%,-15.9%,-20.3%,26.6,3.1%,-6.8
N/C(=N\OC(=O)/C=C/c1ccccc1Cl)c1ccncc1,u,0.5%,-3.4%,-56.3*,6.2%,7.7
CCCCCCC#CC1C=CC(Oc2ccc(C=O)cc2)C(CO)O1 (stereo not given),x,x,x,x,0.5%[21 µM],x
COc1ccc(-c2cc3nc(C)c(CCC(=O)N4CCN(c5ccccc5F)CC4)c(C)n3n2)c(OC)c1,x,29.1µM*,u,x,4.6%,x
COc1cc(/C=N/Nc2nc(C)cc(C)n2)ccc1OC(=O)c1ccco1,13.6%,-13.9%,-24.0%,33.9,4.6%,-7.9
CN(C)c1ccc(C=Cc2nccc3ccccc23)cc1,x,u,u,-22.2,x,x
CCCCC(=O)NC(c1cccc([N+](=O)[O-])c1)c1ccc2cccnc2c1O (stereo not given),x,2.91µM*,3.66µM*,91.0,x,-0.3
CCOC(=O)c1c(C)oc2c1c(C(c1cccnc1)N1CCCCC1)c(O)c1ccccc12 (stereo not given),u,u,u,33.3,2.3%,0.8
CCOC(=O)c1c(C)[nH]c(C)c1S(=O)(=O)N(C)CC(=O)Nc1ccc(C)cc1Br,x,u,u,x,5.3%,x
CCCSc1ncc(Cl)c(C(=O)Nc2c(C(=O)Nc3ccc(OC)cc3)oc3ccccc23)n1,x,u,u,x,0.0%,x
CCN1C[C@@H]2[C@@H]3C(=O)N(Cc4ccccc4)C(=O)[C@@H]3[C@](Cc3ccccc3)(C1=O)N2C(=O)c1ccc(C(F)(F)F)cc1,x,-15.1%,-9.3%,11.3,x,4.3
CC(=O)Nc1ccc(C(=O)Nc2ccc(S(=O)(=O)N3CCOCC3)cc2)cc1,u,8.7%,-2.6%,3.4,3.4%,0.8
CC(NC(=O)c1ccccc1)c1nnc(SCC(=O)Nc2nnc(C3CC3)s2)n1C (stereo not given),18.3%,-5.2%,10.5%,22.8,x,31.3
Cc1coc2cc3oc(=O)c(CC(=O)N4C[C@H]5C[C@@H](C4)c4cccc(=O)n4C5)c(C)c3cc12,1.9%,u,-1.9%,4.9,x,5.2
CCOc1ccc(CC(=O)Nc2c(C(=O)c3ccc(C)cc3)oc3ccccc23)cc1OCC,x,18.4µM*,u,x,3.2%,x
c1ccc(CCc2cn(C[C@H]3CC[C@@H]([C@@H]4CC[C@H](Cn5cc(CCc6ccccc6)nn5)O4)O3)nn2)cc1,u,14.6µM*,u,-4.0,x,21.8
COc1cccc(NC(=O)CN(C)CC(=O)Nc2ccc(C)cc2Cl)c1,-0.8%,13µM*,u,-5.3,-4.8%,-5.3
Cc1cc(-c2ccc(S(=O)(=O)Nc3cccc(Cl)c3C)cc2)on1,x,6.51µM*,6.51µM*,x,8.5%,x
Cc1ccccc1NCC(=O)N/N=C\c1ccc2c(c1)OCO2,20.1%,u,-28.9%,-26.0,2.5%,-13.0
CC(C)(C)C(C(=O)NC1CCCC1)N1CCN(c2ncccc2C#N)CC1 (stereo not given),x,u,16.4µM*,3.1,x,x
CSCCC(NC(=O)COc1ccccc1)C(=O)N1CCCC(C(F)(F)F)C1 (stereo not given),-0.3%,-25.4%,-27.4%,7.2,x,-15.3
O=C(CSc1nnc(NC(=O)c2ccc3c(c2)OCO3)s1)NCc1ccco1,u,-10.9%,11.2%,6.5,-3.1%,u
Cc1ccc(-c2nc(S(=O)(=O)c3ccc(C)cc3)c(N3CCOCC3)o2)cc1,14.8%,-24.3%,-1.2%,5.4,x,4.5
